# Measured values: ChEMBL document CHEMBL4513216, “Probing the Open Global Health Chemical Diversity Library for Multistage-Active Starting Points for Next-Generation Antimalarials” (ACS Infect Dis, 2020)
# Among all 69,000 compounds or so, about 8,600 (12%) showed an effect of 50% or more. This is one part of a sample in which strong results are shown more often than they occur.
# Tested on: Plasmodium berghei
# Experiment: Screen against P. berghei liver stage (PbLuc), transformed with Luciferase, at 10uM
# Format: functional, HepG2
# Details: tested at 10 uM
row,SMILES,INHIBITION [%]
1,c1ccc(-n2ccc(CN3CCOC(Cn4cncn4)C3)n2)cc1 (stereo not drawn),7.08
2,CC(C)CCN1C[C@@H]2C[C@H](C(=O)NCC(C)C)[C@H](C1)O2,61.3
3,CC1CN(CC(=O)NC(=O)NCc2cccs2)CCN1CC(F)(F)F (stereo not drawn),3.03
4,CN(C)C(=O)C1CCN(c2cncc(-n3cccn3)n2)CC1,41.4
5,c1cncc(-c2noc(CNC3CCCN(c4cccnn4)C3)n2)c1 (stereo not drawn),8.66
6,CCNC(=O)COc1ccc(C(=O)NC(C)CCc2ccco2)cc1 (stereo not drawn),20.6
7,CCc1ccc(CN2CCC3(CC(C(=O)NCC(C)C)=NO3)C2)o1 (stereo not drawn),32.5
8,Cc1cc(CNS(=O)(=O)CCCC#N)ccc1N(C)C,33.1
9,CC(C)=CCCC1(C)CCC(=O)N(CCc2nc(N)cc(O)n2)C1 (stereo not drawn),21.5
10,O=C1CC[C@H]2[C@H](CCN2S(=O)(=O)C2CC2)N1CCN1CCCC1,85.6
11,Cc1noc(C)c1C(=O)N1C[C@@H]2COC[C@]2(COc2ccccn2)C1,18.5
12,Cc1ccc(-c2cc(C3CCNCC3)nc(C)n2)cc1,6.26
13,CC(C)COc1ccccc1C(N)CC(C)C (stereo not drawn),30.9
14,CS(=O)(=O)N1CCCC12CCCN(C(=O)c1ccncc1)C2 (stereo not drawn),10.7
15,Cc1[nH]c(=O)[nH]c(=O)c1CN1CCCC(CCc2ccc(F)c(F)c2)C1 (stereo not drawn),4.48
16,N#Cc1ccc(C(=O)O)nc1C=Cc1cccc(Cl)c1,10.2
17,CN(C)CCNC(=O)[C@H]1C[C@H]2CN(C(=O)NC3CCCC3)C[C@@H]1O2,6.83
18,CS(=O)(=O)NC[C@]12COC[C@H]1CN(C(=O)C1CCCCC1)C2,13.6
19,Cc1nc2c(c(NC(C)C)n1)CCN(C1CCOCC1)CC2,36.4
20,COCCN1C(=O)CC[C@@H]2[C@@H]1CCN2S(=O)(=O)C1CC1,43.9
21,c1ccc(-c2noc(CN3CCCC(Cn4cncn4)C3)n2)nc1 (stereo not drawn),-23.8
22,C[C@@H]1CN(CC(C)(C)N2CCCCC2)C[C@@]1(O)C1CC1,31.7
23,CN(Cc1ccncc1)C1CC2(CCN(c3ncc(F)cn3)CC2)C1,55.5
24,CCC(C)c1csc(NC(=O)c2sc(-c3nnc[nH]3)nc2C)n1 (stereo not drawn),37.8
25,Cc1cc2c(=O)n3c(nc2s1)CCN(C(=O)c1cnn(C)c1)CC3,-11.7
26,CN(C(=O)Cc1c[nH]c2ccccc12)C1CCN(c2ccccn2)CC1,53.8
27,CCc1ccc(CC(=O)N2CCN(c3nccn3C)CC2)cc1,27
28,CC(C)C(CNC(=O)Nc1cn[nH]c1)N1CCOCC1 (stereo not drawn),7.67
